C diff growth: blocks growth of Clostridium difficile | 0.25% of 86,000 active | AID 1259249 | Clostridium difficile clinical isolate growth, OD600, 24 h; active compounds read low | growth activity, negative = inhibition, % at 16 µg/mL (by protocol);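 active means mean growth activity at or below -80% and every replicate also at or below -80%; inconclusive means mean at or below -80% but some replicate above -80%; inactive means mean growth activity above -80%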
T cruzi growth-1: T. cruzi proliferation inhibition. T. cruzi beta-gal in NIH3T3, GalScreen luminescence, 90 h. inhibition, % at 8.34 µM. 5.9% of 77,000 active;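 active means mean inhibition above about 93%, with at least 55% of replicates each passing it, limit read from the data, passing the limit was not always enough; inconclusive means only one of those two conditions holds; inactive means neither condition holds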
Pf Dd2 growth: P. falciparum Dd2 growth inhibition; SYBR Green, 72 h; active compounds read low; activity change, % at 10 µM; 2.3% of 94,000 active; in the data active means activity change below about -80%; inconclusive means no clear call, values can overlap the other calls
T cruzi growth-2: Trypanosoma cruzi proliferation inhibition; shares compounds with T cruzi growth-1; T. cruzi beta-gal in NIH3T3, GalScreen luminescence, 90 h; inhibition, % at 8.35 µM; 72% of 5,600 active;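 active means mean replicate inhibition above about 95% and at least 55% of replicates individually reaching it, limit read from the data; inconclusive means only one of the two criteria is met; inactive means neither criterion is met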
T cruzi growth-3: Trypanosoma cruzi proliferation inhibition | shares compounds with T cruzi growth-1 | T. cruzi beta-gal in NIH3T3, GalScreen luminescence, 90 h | inhibition, % at 2.09 µM | 21% of 5,600 active;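 active means mean inhibition above about 95%, with at least 55% of replicates also reaching it, limit read from the data; inconclusive means meets just one of the two conditions; inactive means meets neither condition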
NIH3T3 tox: NIH/3T3 (mouse) viability loss; shares compounds with T cruzi growth-1; NIH/3T3 viability, CellTiter-Glo ATP luminescence, 90 h; cytotoxicity (signal decrease), % at 8.35 µM; 14% of 5,600 active; AID 651742;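 active means mean signal decrease across replicates above about 35% based on untreated-well scatter, with enough replicates individually passing, limit read from the data; inconclusive means no rule stated though some were filed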
3T3 cytotox 2: kills mouse NIH/3T3 fibroblasts; shares compounds with T cruzi growth-1; NIH/3T3 viability, CellTiter-Glo ATP luminescence, 90 h; inhibition, % at 24.9 µM; 56% of 5,600 active;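 active means mean loss of cell viability signal at or above a set limit, and enough replicates individually reaching it; inconclusive means meets only the mean limit or only the replicate share; inactive means meets neither condition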
Large screens that a line does not name were inactive (follow-up assays come after a bar, where shown). Rows were chosen to be rich in hits. Some 6.7% of all compounds tested hit in one or more screens of this group.

COc1ccc(-c2ccc3c(c2)O[C@@H](CN(C)Cc2cccnc2)[C@@H](C)CN([C@@H](C)CO)S3(=O)=O)cc1	none (no result: T cruzi growth-1)
COc1ccc(CN(C)C[C@H]2Oc3ccc(NC(=O)CCN4CCOCC4)cc3C(=O)N([C@H](C)CO)C[C@@H]2C)cc1	none
CCCC#Cc1ccc2c(c1)O[C@H](CN(C)C(=O)NCCC)[C@H](C)CN([C@H](C)CO)S2(=O)=O	none
C[C@@H]1CN([C@H](C)CO)C(=O)c2cccc(NC(=O)C3CC3)c2O[C@@H]1CN(C)S(=O)(=O)c1cn(C)cn1	none
N#C[C@H]1[C@@H](c2ccc(C3=CCCC3)cc2)[C@@H](CO)N1S(=O)(=O)c1ccccc1	none
O=C(N[C@@H]1CC[C@H](CC(=O)N2CCCCC2)O[C@@H]1CO)c1ccccn1	none
COCC(=O)N1CC2(C1)CN(Cc1ccccc1Cl)[C@@H](CO)c1[nH]c3cc(OC)ccc3c12	none (no result: T cruzi growth-1)
CCCNC(=O)N(C)C[C@H]1Oc2cc(-c3ccncc3)ccc2S(=O)(=O)N([C@@H](C)CO)C[C@@H]1C	T cruzi growth-1 97 | T cruzi growth-2 inconclusive | T cruzi growth-3 inactive | NIH3T3 tox inactive | 3T3 cytotox 2 inconclusive
C[C@H]1CN([C@@H](C)CO)C(=O)c2cc(N(C)C)ccc2O[C@@H]1CN(C)Cc1ccc(C(=O)Nc2ccccc2N)cc1	none
COCc1cn(CC[C@H]2CC[C@@H](NC(=O)Nc3ccc(F)cc3)[C@H](CO)O2)nn1	none
Cc1noc(C)c1NC(=O)Nc1ccc2c(c1)C(=O)N([C@H](C)CO)C[C@H](C)[C@H](CN(C)Cc1ccncc1)OCCCC[C@H](C)O2	none
Cc1ccc(-c2ccc3c(c2)O[C@@H](CN(C)Cc2ccccn2)[C@H](C)CN([C@H](C)CO)S3(=O)=O)cc1	none
C[C@H]1CCCCO[C@@H](CN(C)C(=O)NC2CCCCC2)[C@@H](C)CN([C@@H](C)CO)C(=O)c2cc(NC(=O)Nc3ccc(C(F)(F)F)cc3)ccc2O1	none
C[C@H](CO)N1C[C@H](C)[C@H](CN(C)Cc2ccc3cccnc3c2)OCc2cnnn2CCCC1=O	T cruzi growth-1 110.6 | T cruzi growth-2 inactive | T cruzi growth-3 inactive | NIH3T3 tox inactive | 3T3 cytotox 2 inactive
O=C(NC1CCCC1)N1CC(=O)N2[C@H](C1)[C@@H](c1ccc(/C=C/c3ccccc3)cc1)[C@@H]2CO	none (no result: T cruzi growth-1)
CC(C)NC(=O)N(C)C[C@@H]1OCCCC[C@H](C)Oc2ccc(NC(=O)Nc3ccc(F)cc3)cc2C(=O)N([C@@H](C)CO)C[C@H]1C	none
CO[C@@H](CN(C)C(=O)Nc1ccc(C(F)(F)F)cc1)[C@H](C)CN(Cc1ccccc1Cl)[C@H](C)CO	none (no result: C diff growth)
COc1cccc(S(=O)(=O)N2CCCCN3[C@H](CO)[C@@H](c4ccc(C#CC(C)C)cc4)[C@@H]3C2)c1	T cruzi growth-1 inconclusive | T cruzi growth-2 99.2 | T cruzi growth-3 inactive | NIH3T3 tox inactive | 3T3 cytotox 2 54.8
C[C@H]1CCCCO[C@H](CN(C)C(=O)C2CCCCC2)[C@@H](C)CN([C@@H](C)CO)C(=O)c2cc(NS(=O)(=O)c3ccc(Cl)cc3)ccc2O1	T cruzi growth-1 inconclusive | T cruzi growth-2 104 | T cruzi growth-3 inactive | NIH3T3 tox inactive | 3T3 cytotox 2 99
CCC(=O)N(C)C[C@H]1Oc2cc(C#CCN(C)C)ccc2S(=O)(=O)N([C@H](C)CO)C[C@@H]1C	T cruzi growth-1 102 | T cruzi growth-2 97 | T cruzi growth-3 inactive | NIH3T3 tox inactive | 3T3 cytotox 2 inactive
C[C@H](CO)N1C[C@H](C)[C@H](CN(C)Cc2ccc(-c3ccccc3)cc2)Oc2c(NC(=O)c3ccc(-c4nccs4)cc3)cccc2C1=O	none
Cc1ccc(-c2ccc3c(c2)O[C@H](CN(C)Cc2ccc(C(=O)O)cc2)[C@@H](C)CN([C@H](C)CO)S3(=O)=O)cc1	none
O=C(c1ccccc1)N1CC[C@@H]2[C@@H](CO)Nc3ccc(-c4ccccc4F)cc3[C@@H]21	T cruzi growth-1 108 | T cruzi growth-2 108 | T cruzi growth-3 inactive | NIH3T3 tox inactive | 3T3 cytotox 2 inconclusive
C[C@H]1CCCCO[C@H](CN(C)S(=O)(=O)c2ccc(Cl)cc2)[C@@H](C)CN([C@@H](C)CO)C(=O)c2cc(NC(=O)C3CCCCC3)ccc2O1	T cruzi growth-1 110, Pf Dd2 growth -85 | T cruzi growth-2 110 | T cruzi growth-3 101 | NIH3T3 tox inactive | 3T3 cytotox 2 inactive
COc1ccc(NC(=O)Nc2ccc3c(c2)C(=O)N([C@H](C)CO)C[C@H](C)[C@@H](CN(C)S(=O)(=O)c2ccc(OC)cc2)OCCCC[C@@H](C)O3)cc1	none
COc1cccc(C#Cc2ccc([C@H]3[C@@H](C#N)N(C(=O)C4CC4)[C@@H]3CO)cc2)c1	T cruzi growth-1 100 | T cruzi growth-2 99 | T cruzi growth-3 107 | NIH3T3 tox inactive | 3T3 cytotox 2 inactive
C[C@H](CO)N1C[C@H](C)[C@@H](CN(C)Cc2ccc(C(=O)Nc3ccccc3N)cc2)Oc2ccc(N(C)C)cc2CC1=O	T cruzi growth-1 122 | T cruzi growth-2 102 | T cruzi growth-3 inactive | NIH3T3 tox 37 | 3T3 cytotox 2 76
C/C=C/c1ccc([C@@H]2[C@H](CO)N(C(=O)CN(C)C)C23CN(C(=O)C2CCOCC2)C3)cc1	none (no result: T cruzi growth-1)
C[C@@H]1CCCCO[C@@H](CN(C)C(=O)Nc2ccc(C(F)(F)F)cc2)[C@H](C)CN([C@H](C)CO)C(=O)c2cc(NC(=O)NC3CCCCC3)ccc2O1	T cruzi growth-1 117 | T cruzi growth-2 104 | T cruzi growth-3 109 | NIH3T3 tox inactive | 3T3 cytotox 2 inactive
C[C@H](CO)N1C[C@H](C)[C@H](CN(C)C(=O)C2CCCCC2)OCCCC[C@H](C)Oc2ccc(N(C)C)cc2C1=O	T cruzi growth-1 100 | T cruzi growth-2 inactive | T cruzi growth-3 inactive | NIH3T3 tox inactive | 3T3 cytotox 2 inactive
CN1C(=O)c2cc(NC(=O)C3CCCCC3)ccc2OC[C@@H]2O[C@H](CC(=O)NCC3CCCCC3)CC[C@H]21	none (no result: T cruzi growth-1)
CC(=O)N1CCCCN2[C@@H](CO)[C@H](c3ccc(-c4ccccc4)cc3)[C@@H]2C1	T cruzi growth-1 104 | T cruzi growth-2 inactive | T cruzi growth-3 inactive | NIH3T3 tox inactive | 3T3 cytotox 2 42
OC[C@@H]1[C@H](c2ccc(/C=C/c3ccccc3)cc2)[C@@H]2CN(Cc3ccncc3)CCCCN12	T cruzi growth-1 120.7 | T cruzi growth-2 107.2 | T cruzi growth-3 inconclusive | NIH3T3 tox inconclusive | 3T3 cytotox 2 104.0
CCNC(=O)[C@@H]1[C@@H](CO)[C@@H]2Cn3c(ccc(/C=C/c4ccccc4)c3=O)[C@H]1N2	none

Source: PubChem BioAssay
